# Screen size: about 320,000 compounds; about 7,600 (2.4%) were called active. Inconclusive results (about 3%) are left out. The full list was thinned out, with actives kept by preference. Values without a mark were called inactive. Calls come from the whole dose curve; as a rule, active = well fitted activation curve with a large enough effect; inconclusive = small, poorly fitted or top-dose-only effect; inactive = no such curve, though single readings can be large or run the other way.
# Assay: qHTS Assay for NPC1 Promoter Activators; note: nearly all actives have a fitted effect of over 60% in size;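 for activation: reporter is driven by a mutant NPC1 promoter; % of control where 0% means no effect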
# Settings: Huh7 NPC1 promoter luciferase reporter, 24 h; series mostly up to 9.22 µM; activation: at the top concentration
# Summary of the method: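 Stably transfected Huh7 (NPC1 promoter→luciferase), 1500 cells/well in Opti-MEM + 10% FBS, 2 h settle, then compound 24 h at 37 °C. Luminescence after 10 min with Amplite reagent.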
# Potency is the fitted concentration of half-maximal effect.
Compound,activation,Potency
COc1ccccc1-c1nnc(SCC(=O)N2CC(C)CC(C)C2)o1 (stereo unspecified),1.65%,
C/C(=N\NC(=O)c1nc(C)cc(C)n1)c1ccccc1,,1580 nM (active)
Cc1cccc(NC(=O)c2ccc3ccccc3n2)n1,,3160 nM (active)
Cc1ccc(C)c(NC(=O)c2ccc3nccnc3c2)c1,17.9%,
COc1ccc(N(Cc2ccccc2)S(=O)(=O)c2cccc(C(=O)O)c2)cc1,0.572%,
CCN(C(=O)CSc1nc(N)cc(=O)[nH]1)C1CCS(=O)(=O)C1 (stereo unspecified),0.992%,
CCn1c(NC(=O)c2nn(C)cc2Br)nc2ccccc21,0.149%,
CCCCOC(=O)c1[nH]c(C)c(C(=O)OC)c1C,,2820 nM (active)
CC(=O)c1sc(N/N=C/c2ccc(C(C)C)cc2)nc1C,,1000 nM (active)
Cc1ccc(SCCSc2ncccn2)cc1,,1260 nM (active)
COC(=O)Cc1ccc(OC(=O)C2CCN(S(=O)(=O)c3ccc(OC)c(OC)c3)CC2)cc1,-0.239%,
CCC(=O)c1ccc(OCC(=O)OCC(=O)N2CCc3ccccc3C2)cc1,0.793%,
O=C(NCCc1ccc(C(F)(F)F)cc1)c1ccc2c(c1)OCO2,-0.0657%,
COc1ccc(C(=O)Cc2cnn(-c3ccccc3)c2)c(O)c1,,2510 nM (active)
O=C(Nc1ccccc1)c1cc2ccccc2[nH]1,,3980 nM (active)
CC1(NC(=O)CCS(=O)(=O)c2ccc(Cl)cc2)CCS(=O)(=O)C1 (stereo unspecified),-0.873%,
Cc1cc(C(=O)COc2ccc(Br)cc2F)c(C)n1C1CC1,15.3%,
COc1ccc2nc(C)cc(Nc3cccc(C(=O)O)c3)c2c1,-5.14%,
Cc1ccsc1C(=O)OCC(=O)Nc1cccc(F)c1,7.29%,
CC(NCc1ccccc1OC1CCCC1)c1ccccc1 (stereo unspecified),-1.56%,
CC(=O)NC12CC3CC(C1)CC(C(=O)N1CCN(C(=O)c4ccco4)CC1)(C3)C2,0.551%,
CCOC(=O)c1cn[nH]c1NC(=S)Nc1ccccc1,,2820 nM (active)

Compound,activation,Potency
N#Cc1ccc(CSc2nnc3ccccn23)cc1,0.241%,
Cc1cnc(CN(C)C(=O)C2CCC(=O)N(CCc3cccc(F)c3)C2)[nH]1 (stereo unspecified),-4.93%,
CC(C)(C)C(=O)OCc1nc(-c2ccc(O)c(O)c2)cs1,-3.2%,
COc1ccc2oc(=O)c(C(=O)N3CCCc4ccccc43)cc2c1,-5.28%,
Cc1cccc(NC(=O)/C=C/c2ccc3c(c2)OCO3)n1,,1410 nM (active)
O=C(Cn1c(-c2cncs2)nc2ccccc21)NC1CCCC1,-3.48%,
O=C(NCc1cccnc1)C(=O)Nc1nc(-c2ccccc2)cs1,26.3%,
Nc1nc(SCC(=O)Nc2ccc(Cl)c([N+](=O)[O-])c2)n[nH]1,-0.898%,
CCCn1c(CCNc2nc(-c3ccc(OC)cc3)cs2)nc2ccccc21,2.48%,
CCOc1ccc(NC(=S)N2CCC(NC(=O)c3ccccc3)CC2)cc1,-3.36%,
COc1ccccc1-c1sc2ccccc2c1-c1ccc(C(C)=O)cc1,17.3%,
Cc1ccc(OCCOc2cccc(/C=N/NC(N)=O)c2)cc1,,2820 nM (active)
O=C(N/N=C/c1ccc2c(c1)OCO2)C(=O)N1CCCC1,26.8%,
Cc1ccc(-n2cc3ccc([N+](=O)[O-])cc3n2)cc1,,794 nM (active)
O=c1c2ccccc2ccc2ccc(P(=O)(O)O)cc12,-2.15%,
Nc1c(N(Cc2ccco2)C(=O)c2cccc(F)c2)c(=O)[nH]c(=O)n1Cc1ccccc1,1.11%,
CC(=O)C[C@@H](O)CC(=O)[C@H]1OC(=O)CCCCCCc2ccccc21,-2.8%,
CC(C)c1ccc(S(=O)(=O)N2CCN(C(C)C(=O)NC3CCCC3)CC2)cc1 (stereo unspecified),4.65%,
Cc1ccc(NC(=O)CN(C)C(=O)c2cccc(S(=O)(=O)N3CCCC3)c2)cc1,,inactive
COc1ccc(N2C(=O)CCC(C(=O)Nc3ccccn3)C2c2ccc(OC)c(OC)c2)cc1 (stereo unspecified),0.515%,
CCOC(=O)c1ccc(NC(=S)Nc2cc(C)cc(C)n2)cc1,-5.29%,
CC(Oc1ccc(Br)cc1)C(=O)NC1CCCCCC1 (stereo unspecified),17.9%,

Compound,activation,Potency
COc1cc(/C=N/O)ccc1OCc1ccc([N+](=O)[O-])cc1,,2510 nM (active)
CCOC(=O)c1cn(CC(=O)Nc2ccc(C(C)C)cc2)nn1,1.15%,
CN(CC(=O)Nc1ccc(OC(F)(F)F)cc1)C(=O)C1CCC1,-1.1%,
Cc1cc(N2CCOCC2)nc(-c2ccc(Br)cc2)n1,1.79%,
COc1ccccc1N1CCN(C(=O)CSc2ncnc3c2cnn3-c2ccc(C)c(C)c2)CC1,25.1%,
Cn1nc(-c2ccccc2)c2cc([N+](=O)[O-])ccc21,3.87%,
O=C(CN1C(=O)NC2(CCCCC2)C1=O)N1CCN(C(=O)c2cccs2)CC1,-1.5%,
COc1cc2ccccc2cc1C(=O)Nc1ccc(NC(=O)c2cccs2)cc1,-3.43%,
Cc1cc(NC(=O)CSc2nc3c(cc2C#N)CCCCC3)no1,,1410 nM (active)
O=C(NNC(=O)c1ccc(-n2cncn2)c([N+](=O)[O-])c1)c1ccccc1,0.697%,
Cc1cccc(-n2cnc(C(=O)NNC(=S)Nc3ccccc3)c2)n1,-1.83%,
Cc1ccc(N=C2NC(=O)c3cccc([N+](=O)[O-])c32)cc1,2.23%,
Cc1noc(NS(=O)(=O)c2ccc(N/C=C/C(=O)c3ccccc3)cc2)c1C,9.13%,
CCc1sc(C(=O)N2CCN(CC(=O)Nc3cccc(F)c3)CC2)cc1C,-2.76%,
OCCCN1c2ccccc2Nc2nnc(-c3ccccc3)cc21,,2240 nM (active)
COc1ccc(CCNC(=O)COc2ccc3c(c2)OCO3)cc1,0.465%,
Cc1ccc(-n2ncc3c(Nc4cccc(C(=O)O)c4)ncnc32)cc1,,794 nM (active)
O=C(CN1CCN(S(=O)(=O)/C=C/c2ccccc2)CC1)Nc1ccc(N2CCOCC2)cc1,-4.53%,
COc1ccc(S(=O)(=O)N2CCOCC2)cc1NC(=O)CC1CC2CCC1C2 (stereo unspecified),-1.44%,
O=C(Nc1ccnc(-c2ccncc2)n1)c1cccs1,-1.33%,
C=CCn1c(=O)c(C(=O)Nc2ncccc2O)c(O)c2ccccc21,1.39%,
CC(=O)Nc1ccc(NC(=O)COC(=O)c2ccccc2C(=O)c2ccccc2)cc1,1.63%,

Compound,activation,Potency
COc1ccc(C2=NOC(COC(=O)c3ccc4ccccc4n3)C2)cc1 (stereo unspecified),1.95%,
CCOc1ccc(-n2c(SCC(N)=O)nnc2-c2ccco2)cc1,1.18%,
O=C(Nc1ccccc1N1CCOCC1)c1ccncc1,1.48%,
Nc1c(N(CCCO)C(=O)C2CCCC2)c(=O)[nH]c(=O)n1Cc1ccccc1,0.384%,
Cc1cccc(C)c1OC(=O)CSc1nnc(-c2ccccc2)o1,-0.799%,
O=C(CNC(=O)c1ccccc1F)c1ccc(Br)cc1,,398 nM (active)
CCOc1ccc(/C(O)=C2\C(=O)C(=O)N(c3ccc(OC)cc3)C2c2ccccc2[N+](=O)[O-])cc1 (stereo unspecified),,398 nM (active)
Cn1c(CCN2CCCC2)nc2cc(NS(=O)(=O)c3ccccc3)ccc21,-7.01%,
CC(=O)c1ccc(N2CCN(CC(O)c3ccccc3)CC2)cc1 (stereo unspecified),-7.6%,
O=C1Cc2cc(S(=O)(=O)Nc3cccc(F)c3)ccc2N1,-2.73%,
O=C(NC1=NCCS1)c1ccc(Cl)s1,,2510 nM (active)
COc1ccc(N2C(=O)c3ccccc3NC2c2ccc(OC)c(CN3CCOCC3)c2)cc1 (stereo unspecified),,2820 nM (active)
Cc1ccc(-n2nc(C)c(C(=O)O)c2-n2cccc2)cc1,-2.14%,
COc1ccccc1CNC(=O)COC(=O)c1sc(C)nc1C,-2.69%,
COc1ccc(OCCCC(=O)Nc2cccc(S(=O)(=O)N3CCCCCC3)c2)cc1,4.23%,
O=C(Nc1ccc2c(c1)OCCO2)C1CCCC1,21.2%,
O=C(Cc1cccs1)Nc1nnc(C2CC2)s1,-1.03%,
Cc1c(O)c(C)c2c(c1O)C(=O)C[C@@H](c1ccccc1)O2,1.52%,
CCn1c(=O)c(=O)n(CC)c2cc(N3CCCCC3)c(NC(=O)c3ccc(Cl)cc3)cc21,-3.5%,
O=C(CN1CCN(S(=O)(=O)c2cccc(Cl)c2)CC1)N1CCCCC1,-1.44%,
O=C(N[C@@H](Cc1c[nH]c2ccccc12)C(=O)O)OCC1c2ccccc2-c2ccccc21,-7.22%,
CCOc1ccc2nc(NC(=O)c3cc([N+](=O)[O-])ccc3N3CCOCC3)sc2c1,-6.13%,

Compound,activation,Potency
O=C(Cn1c2[n+](c3ccc(C(F)(F)F)cc31)CCCCC2)Nc1c(F)cccc1F,-5.85%,
Cc1cccc(NC(=O)c2ccc3nsnc3c2)c1C,12.2%,
CC(C)CNC(=O)c1cc(-c2ccc(Br)cc2)on1,,3160 nM (active)
CCCCCOC(=O)NCCOC(=O)Nc1ccc(C(=O)OCC)cc1,-4.44%,
COc1cc(NC(=O)c2cccs2)ccc1NC(=O)c1ccccc1Cl,-1.42%,
O=C(CSc1nnc2ccccn12)c1ccccc1,,3550 nM (active)
Cc1nc2ccc(NC(=O)C3CCCCC3)cc2s1,19.3%,
O=C(Nc1ccc(Br)cn1)c1ccc([N+](=O)[O-])o1,-17.1%,
COc1ccc(CN2CCN(C(=O)c3cc(C4CC4)nn3-c3ccccc3)CC2)cc1F,1.51%,
COc1cccc(C(=O)Nc2cccnc2)c1OC,-1.61%,
COCCNc1nnc(SCC(=O)NNC(=O)c2ccco2)s1,-0.171%,
CCCCCCCCCCOC(=O)C[N+](C)(C)CC1CCCCC1O (stereo unspecified),2.03%,
COc1ccc(Oc2c(Cl)cnn(-c3ccccc3)c2=O)cc1,-8.11%,
Cc1cccc(-c2nc3ccc(C(=O)NCCN4CCN(C)CC4)cc3nc2-c2cccc(C)c2)c1,0.0884%,
Cc1ccccc1-n1c(C)cc(/C=C2\NC(=O)NC2=O)c1C,,3550 nM (active)
C=CCN(CC=C)S(=O)(=O)c1ccc(C(=O)Nc2sc3c(c2C(N)=O)CCCCC3)cc1,-8.3%,
COc1ccccc1OCC(=O)OCc1cc(-c2ccco2)on1,-0.0859%,
Cc1ccc(C)c(NC(=O)COC(=O)CSc2ccccc2)c1,0.0646%,
